Assay results reported in PubChem BioAssay (NCATS).
Records with an inconclusive call do not appear. Calls of active or inactive are those of the source. Unless noted, calls come from the whole dose curve; as a rule, active = well fitted curve in the direction sought with a large enough effect; inconclusive = small, poorly fitted or top-dose-only effect, or another doubt; inactive = no such curve, though single readings can be large; an effect the other way counts as inactive or inconclusive.

Experiments:
[1] = Validation screen for small molecules that induce DNA re-replication in SW480 colon adenocarcinoma cells (AID 504364)
Outline: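 SW480 cells (250/well) exposed 48 h at 37 C, 5% CO2, then Hoechst-stained 40 min. Nuclear DNA content imaged by fluorescence scanning (405 nm excitation, 500-530 nm emission); re-replication scored as increased nuclei with elevated intensity.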

[2] = molecular target: Peptidyl-prolyl cis-trans isomerase NIMA-interacting 1 (Homo sapiens) (UniProt Q13526); assay: qHTS Validation Assay to Find Inhibitors of Pin1 (AID 504536; active = well fitted inhibition curve with a large enough effect in the polarisation, with a control signal flat, not every such curve was filed as active; the % refers to the polarisation)
Peptidyl-prolyl cis-trans isomerase NIMA-interacting 1 (Homo sapiens), sequence (Q13526 whole entry, looked up): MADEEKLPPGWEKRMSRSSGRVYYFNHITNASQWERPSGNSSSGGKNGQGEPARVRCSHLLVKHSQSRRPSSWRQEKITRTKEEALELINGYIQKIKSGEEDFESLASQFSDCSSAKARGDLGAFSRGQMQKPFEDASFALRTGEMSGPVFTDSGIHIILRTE
Outline: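 Fluorescence polarization competition: compounds (titration) displace HiFluor-488-labeled Pin1-1b peptide from Pin1 (0.3 uM final) in pH 7.5 HEPES buffer with DTT, 10 min at room temperature; %Activity normalized to no-enzyme wells, curves fitted.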

[3] = molecular target: Phosphoglycerate kinase, glycosomal (Trypanosoma brucei brucei) (UniProt P07378); assay: qHTS Validation Assay to Find Inhibitors of Phosphoglycerate Kinase (AID 504547)
Phosphoglycerate kinase, glycosomal (Trypanosoma brucei brucei), sequence (P07378 whole entry, looked up): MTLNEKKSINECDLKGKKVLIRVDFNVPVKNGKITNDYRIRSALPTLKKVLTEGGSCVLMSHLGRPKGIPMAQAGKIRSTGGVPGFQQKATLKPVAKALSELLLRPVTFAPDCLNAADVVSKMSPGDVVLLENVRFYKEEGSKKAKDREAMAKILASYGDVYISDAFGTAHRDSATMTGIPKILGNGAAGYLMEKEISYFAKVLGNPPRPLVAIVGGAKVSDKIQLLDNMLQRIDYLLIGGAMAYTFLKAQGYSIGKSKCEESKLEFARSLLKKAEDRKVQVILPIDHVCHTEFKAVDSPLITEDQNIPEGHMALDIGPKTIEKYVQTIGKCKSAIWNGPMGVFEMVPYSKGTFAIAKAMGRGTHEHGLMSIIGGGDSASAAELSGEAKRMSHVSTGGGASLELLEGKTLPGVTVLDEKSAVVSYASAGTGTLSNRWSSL
Outline: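 Substrate/PGK mix plus compound; reaction started with GAPDH (100nM final) to form 1,3-BPG; 60 min RT; Kinase-Glo Plus 10 min; luminescence. TEA 100mM pH 7.6, MgCl2 5mM, Tween-20 0.01%.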

[4] = molecular target: phosphoglycerate mutase (Leishmania major) (UniProt Q4Q090); assay: qHTS Validation Assay to Find Inhibitors of Phosphoglycerate Mutase (AID 504548); details: Potency: inhibition qHTS; note: series mostly up to about 58 µM
phosphoglycerate mutase (Leishmania major), sequence (Q4Q090 1-553): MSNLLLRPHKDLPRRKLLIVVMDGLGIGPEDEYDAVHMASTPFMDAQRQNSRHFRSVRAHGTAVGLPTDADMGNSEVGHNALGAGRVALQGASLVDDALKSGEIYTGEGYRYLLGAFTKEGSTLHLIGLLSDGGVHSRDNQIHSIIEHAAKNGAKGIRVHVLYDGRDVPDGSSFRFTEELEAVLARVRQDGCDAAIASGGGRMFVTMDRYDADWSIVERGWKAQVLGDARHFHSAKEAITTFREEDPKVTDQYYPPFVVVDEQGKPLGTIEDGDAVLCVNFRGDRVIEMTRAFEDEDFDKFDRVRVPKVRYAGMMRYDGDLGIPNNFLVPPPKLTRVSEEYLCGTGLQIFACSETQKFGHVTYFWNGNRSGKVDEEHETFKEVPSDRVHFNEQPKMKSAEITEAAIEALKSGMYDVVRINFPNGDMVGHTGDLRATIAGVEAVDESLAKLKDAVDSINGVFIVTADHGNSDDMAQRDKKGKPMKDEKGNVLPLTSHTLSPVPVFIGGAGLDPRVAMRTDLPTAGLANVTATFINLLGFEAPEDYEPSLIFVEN
Outline: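 Lm PGAM 1.25nM final; 100 mM TEA pH 7.6, 5 mM MgCl2, 0.01% Tween-20; 45 min RT; Kinase-GloPlus, 10 min; end-point luminescence. Enzyme-free wells as negative controls.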

[5] = molecular target: Ubiquitin carboxyl-terminal hydrolase 1 (Homo sapiens) (UniProt O94782); assay: Inhibitors of USP1/UAF1: Pilot qHTS (AID 504865);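 note: rhodamine fluorescence freed from ubiquitin-rhodamine substrate followed over time; top concentration of the series differs between compounds; nearly all actives have a fitted effect of over 35% in size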
Ubiquitin carboxyl-terminal hydrolase 1 (Homo sapiens), sequence (O94782 whole entry, looked up): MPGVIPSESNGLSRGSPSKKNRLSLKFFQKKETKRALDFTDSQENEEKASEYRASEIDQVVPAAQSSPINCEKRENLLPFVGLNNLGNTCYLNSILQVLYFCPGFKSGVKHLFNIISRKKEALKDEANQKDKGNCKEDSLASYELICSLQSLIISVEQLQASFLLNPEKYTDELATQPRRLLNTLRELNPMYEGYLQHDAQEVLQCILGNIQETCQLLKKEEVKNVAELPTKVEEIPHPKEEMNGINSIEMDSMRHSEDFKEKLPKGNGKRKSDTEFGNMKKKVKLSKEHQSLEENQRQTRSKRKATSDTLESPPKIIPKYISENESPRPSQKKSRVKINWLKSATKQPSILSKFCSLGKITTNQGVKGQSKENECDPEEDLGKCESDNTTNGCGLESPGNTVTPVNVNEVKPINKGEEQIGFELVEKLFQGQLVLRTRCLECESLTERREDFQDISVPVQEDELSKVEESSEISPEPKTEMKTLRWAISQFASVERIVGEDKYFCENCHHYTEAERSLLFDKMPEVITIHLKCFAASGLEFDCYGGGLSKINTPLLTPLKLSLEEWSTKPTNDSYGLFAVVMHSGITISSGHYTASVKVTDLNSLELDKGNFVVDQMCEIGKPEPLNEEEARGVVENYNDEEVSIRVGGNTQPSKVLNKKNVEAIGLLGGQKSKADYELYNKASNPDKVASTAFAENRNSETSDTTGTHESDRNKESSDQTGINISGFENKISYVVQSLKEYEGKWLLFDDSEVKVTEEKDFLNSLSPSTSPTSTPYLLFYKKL
Outline: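 USP1/UAF1 complex at 1 nM preincubated 15 min at room temperature with compound, then Ub-Rho substrate added at 150 nM final. Fluorescence (480/540 nm) read kinetically in 50 mM HEPES pH 7.8, 0.5 mM EDTA, 1 mM TCEP, 0.1 mg/ml BSA, 0.01% Tween-20.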

[6] = qHTS for Inhibitors of ATXN expression: Validation of Cytotoxic Assay (AID 588349)
Outline: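 HEK293 cells treated with titrated compound for 72 hr at 37 degrees C; viability read as intracellular ATP by CellTiter Glo luminescence.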

[7] = qHTS for Inhibitors of ATXN expression: Validation (AID 588378); note: series mostly up to about 57 µM; nearly all actives have a fitted effect of over 75% in size
Outline: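 HEK293 cells carrying ATXN2-firefly luciferase reporter, treated with compound 24 h at 37 °C. Viability read first by CellTiter-Fluor (405/525 nm), then reporter expression by Bright-Glo luminescence; controls were a known ATXN2 expression inhibitor and a luciferase inhibitor.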

Measured: Potency

O=c1[nH]c2ccccc2n1CCCN1CCN(C(c2ccccc2)c2ccccc2)CC1
inactive: [1]

CN1CCc2ccccc2Cc2[nH]c3ccccc3c2CC1
inactive: all assays above

COc1cccc(C(=O)NCCN2CCN(c3ccc(Cl)cc3)CC2)c1
inactive: all assays above

CN1CCc2cc(O)c(O)cc2C(c2ccccc2)C1 (stereo not given)
not listed: [6] | [7]
inactive: all other assays above

Cc1ccccc1CNc1ncnc2c1ncn2C1OC(CO)C(O)C1O (stereo not given)
inactive: all assays above

S=C(S)OC1CC2CC1C1CCCC21 (stereo not given)
not listed: [7]
inactive: all other assays above

C=C/C(C)=C/[C@@]1(C)SC(=O)C(C)=C1O
inactive: [1]

CC(C)(C)c1ccc(S(=O)(=O)/C=C/C#N)cc1
not listed: [6] | [7]
inactive: all other assays above

O=C(O)CCCC[C@@H]1CCSS1
inactive: all assays above

O=C(O)[C@@H]1C[C@H](C(=O)O)N1
inactive: all assays above

CN1[C@@H](CC(=O)c2ccccc2)CCC[C@H]1C[C@H](O)c1ccccc1
not listed: [6] | [7]
inactive: all other assays above

CCCCN1CCC(n2c(=O)[nH]c3ccccc32)CC1
inactive: all assays above
